Hits are enriched below; roughly 7.4% of the tested compounds scored in any of these assays.
Luc counter = Counterscreen for Luciferase (Kinase-Glo TM) Inhibition; 200,000 tested, 0.28% active; Potency, µM (highest dose often 38.3 µM), inactives show at the top dose activity change, negative = inhibition, actives largely listed as inhibitors; Kinase-Glo luciferase, ATP luminescence, 8 min; further: on the % scale 0 is the no-effect control and ±100 the full control effect; nearly all actives have a fitted effect of over 60% in size
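Luminescence was the read-out, taken after 8-minute incubation at ambient temperature. Luciferase turned over luciferin with 10 uM ATP in imidazole pH 7.2 buffer containing KCl, MgCl2, Tween 20 and BSA.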
ELG1 genotox = qHTS screen for small molecules that induce genotoxicity in human embryonic kidney (HEK293T) cells expressing luciferase-tagged ELG1; 330,000 tested, 1.3% active; HEK293T ELG1-luciferase reporter, luminescence, 16 h; Potency, µM (titrated, usually from 46 µM), inactives show at the highest dose activity change, positive = activation, hits mostly activators; further: % of control where 0% means no effect; nearly all actives have a fitted effect of over 60% in size
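Quantitative HTS format in 1536-well plates. HEK293T ELG1-luciferase reporter cells receive test compound and are incubated 16 hr at 37 °C, 5% CO2; ONE-Glo added, 30 min room temperature, then luminescence read.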
Rab9 prom act = qHTS Assay for Rab9 Promoter Activators | Huh7 Rab9 promoter-luciferase reporter, luminescence, 24 h | Potency, µM (doses to about 9.22 µM), for the others: at the top dose activation, negative = inhibition, hits mostly activators | 320,000 tested, 2.8% active; further: % of control where 0% means no effect; nearly all actives have a fitted effect of over 60% in size
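Luminescence read-out: Huh7 cells stably expressing Rab9-luciferase, treated 24 h with compound at 37 °C, then lysed with luciferase reagent for 10 min at ambient before reading.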
SMN2 splice up = qHTS Assay for Enhancers of SMN2 Splice Variant Expression; 210,000 tested, 2.8% active; HEK293 SMN2-luciferase splicing reporter, luminescence, 30-36 h; Potency, µM (series often up to 46.1 µM), for inactives: at the top dose activity change, positive = activation, hits mostly activators; AID 1458, 2008; further: % of control where 0% means no effect; nearly all actives have a fitted effect of over 55% in size
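qHTS luciferase splicing reporter: luminescence rises when SMN2 exon 7 is included in transfected HEK293 cells. Compound exposure lasted 30-36 h at 37C, with 4.5 mM final sodium butyrate as control, followed by a ONE-Glo read.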
FLuc modulator = qHTS profiling assay for firefly luciferase inhibitor/activator using purifed enzyme and Km concentrations of substrates (counterscreen for miR-21 project); Potency, µM (titrated, usually from 57.5 µM), for inactives: top-dose activity change, negative = inhibition, most hits filed as inhibitors; 360,000 tested, 6.9% active; Luciferin 4-monooxygenase (Photinus pyralis), P08659; AID 588342, 2011; purified FLuc, Km substrates, luminescence inhibition;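 further: plate controls were vehicle for no effect and reference inhibitor for full effect; nearly all actives have a fitted effect of over 55% in size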
Target sequence (P08659 whole entry, looked up): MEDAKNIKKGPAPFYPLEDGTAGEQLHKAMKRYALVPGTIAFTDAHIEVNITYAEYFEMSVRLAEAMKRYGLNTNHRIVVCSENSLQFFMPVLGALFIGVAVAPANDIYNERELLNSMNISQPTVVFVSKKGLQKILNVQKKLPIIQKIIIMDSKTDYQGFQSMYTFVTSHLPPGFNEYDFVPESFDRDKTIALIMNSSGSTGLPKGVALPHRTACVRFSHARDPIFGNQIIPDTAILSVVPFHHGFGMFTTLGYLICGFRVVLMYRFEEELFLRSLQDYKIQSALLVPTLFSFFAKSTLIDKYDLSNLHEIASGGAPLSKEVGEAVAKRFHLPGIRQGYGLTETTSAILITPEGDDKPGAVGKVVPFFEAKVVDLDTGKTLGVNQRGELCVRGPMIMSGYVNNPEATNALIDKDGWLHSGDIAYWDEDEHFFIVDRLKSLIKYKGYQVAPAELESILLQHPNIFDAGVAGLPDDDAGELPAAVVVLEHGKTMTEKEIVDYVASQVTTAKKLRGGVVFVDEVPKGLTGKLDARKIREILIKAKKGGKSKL
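Biochemical qHTS of compounds, final roughly 60 µM downward over six points, against 10 nM purified firefly luciferase using Km concentrations of substrates (10 uM D-luciferin, 10 uM ATP) in Tris acetate pH 7.5 buffer; luminescence output.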
NPC1 prom act = qHTS Assay for NPC1 Promoter Activators | 320,000 tested, 2.4% active | AID 485313, 2010 | Potency, µM (titrated, usually from 9.22 µM), for inactives: at the top dose activation, actives largely listed as activators | Huh7 NPC1 promoter luciferase reporter, 24 h; further: % of control where 0% means no effect; nearly all actives have a fitted effect of over 60% in size
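Stably transfected Huh7 (NPC1 promoter→luciferase), 1500 cells/well in Opti-MEM + 10% FBS, 2 h settle, then compound 24 h at 37 °C. Luminescence after 10 min with Amplite reagent.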
An asterisk follows results filed as active; ? = inconclusive; nt = no result given; [ ] = another dose, or the depositor's remark. The call rests on the fitted dose curve; in most records, active means well fitted curve in the direction sought with a large enough effect; inconclusive means small, poorly fitted or top-dose-only effect, or another doubt; inactive means no such curve, though single readings can be large; an effect the other way counts as inactive or inconclusive. Potency means the concentration at half of the fitted maximal effect.

SMILES | Luc counter | ELG1 genotox | Rab9 prom act | SMN2 splice up | FLuc modulator | NPC1 prom act
Cc1ccc2nc(-c3ccncc3)c(Nc3ccc(C(C)C)cc3)n2c1 | nt | nt | nt | -4% | 3% | nt
CCC(Sc1nc2nccnc2c(=O)n1Cc1ccc(Cl)cc1)C(=O)NC1CCCCC1 (configuration not stated) | nt | nt | nt | nt | 0% | nt
COc1ccc(OC)c(CNS(=O)(=O)c2cc(-c3onc(C)c3C)ccc2C)c1 | nt | nt | nt | nt | -4% | nt
CCOc1ccc(/C=C/C(=O)c2c(O)cc(C)oc2=O)cc1 | nt | 16% | ? | nt | 6.7µM* | ?
COc1ccc(/C=C2\SC(=S)NC2=O)cc1OS(=O)(=O)c1ccc(NC(C)=O)cc1 | -1% | -7% | -2% | 18% | 27µM* | -1%
COCC(=O)N1CCC2(CCCN(c3cccc(-c4ccccc4)c3)C2)CC1 | 2% | nt | nt | -15% | nt | nt
CCc1cccc(NCc2ccccc2-c2nnc(-c3ccccc3Cl)o2)c1 | nt | nt | nt | -3% | 3.4µM* | nt
CC(C)(C)CC(=O)Nc1cccc(-c2cn3cccnc3n2)c1 | 0% | ? | 2.5µM* | 11µM* | 11µM* | ?
CSc1cccc(NC(=O)c2cccc3cccnc23)c1 | nt | ? | 26% | nt | 6.7µM* | ?
c1ccc2c(c1)Cc1cc3ccccc3nc1-2 | 10µM* | 3.7µM* | 0.4µM* | 4µM* | 0.95µM* | 1.3µM*
COc1ccc(/C(C)=N/NC(=O)c2ccccc2OCc2ccccc2)c(OC)c1 | -5% | ? | ? | 13µM* | 19µM* | ?
CSc1ccccc1OCc1cc(C(=O)N2CCC(c3ccncc3)CC2)no1 | nt | -8% | -20% | nt | -17% | -25%
Cc1ccc(NC(=O)C(Cc2c[nH]c3ccccc23)NC(=O)OCC(C)C)cc1 (configuration not stated) | nt | nt | nt | ? | 3% | nt
O=C(NCc1ccc(Cl)cc1)C(=O)NCC(c1ccco1)S(=O)(=O)c1cccs1 (configuration not stated) | nt | nt | nt | nt | -3% | nt
COc1ccc(-c2noc(-c3ccccc3Cl)n2)cc1OC | -20% | ? | 2.5µM* | 5.6µM* | 2.7µM* | 3.2µM*
CCOc1ccc(S(=O)(=O)NCC(c2ccco2)S(=O)(=O)c2ccc(F)cc2)cc1 (configuration not stated) | nt | nt | nt | nt | -8% | nt
Cc1cnc(C(=O)Nc2ccccc2F)cn1 | ? | 16µM* | 18%[1.84 µM] | ? | 24µM* | 3.5µM*
COc1ccc2c(c1)OCC(Cc1ccc(OC)c(O)c1)C2=O (configuration not stated) | -1% | nt | nt | -15% | nt | nt
O=C(Nc1cc(-c2ccccc2)[nH]n1)c1ccc(Cl)cc1 | nt | ? | 3.2µM* | nt | 11µM* | 2µM*
Cc1cc2nc(CS)[nH]c2cc1C | nt | 4% | 12% | nt | 4.8µM* | 8%
N#Cc1cc(-c2ccccc2)cnc1Sc1ccccc1 | -4% | 0% | 5% | 6% | 21µM* | 1%
NC(=O)C1CCN(C(=O)CN2C(=O)c3ccccc3S2(=O)=O)CC1 | 0% | 3% | -2% | -14% | 5% | 2%
COc1ccc(NC(=O)c2ccccc2O)c(OC)c1 | -5% | 11µM* | 3.2µM* | ? | 9.5µM* | ?
CN1C(=O)C(Cc2c[nH]c3ccccc23)NC1=S (configuration not stated) | -1% | nt | nt | 13µM* | nt | nt
COc1ccc(C(=O)CNc2ccccc2Br)cc1 | nt | ? | ? | nt | 7.6µM* | ?
SMILES | Luc counter | ELG1 genotox | Rab9 prom act | SMN2 splice up | FLuc modulator | NPC1 prom act
C/C(=N\OCc1nc2ccccc2c(=O)n1/N=C/c1cc(C)cc([N+](=O)[O-])c1O)c1ccccc1 | nt | ? | -5% | nt | 27µM* | 13%
Cc1ccc(NC(=O)c2cc3nc(-c4ccccc4)cc(-c4ccccc4)n3n2)cc1 | nt | nt | nt | 15% | 7% | nt
CC(C)(Oc1ccc(CCNC(=O)c2ccc(-c3ccc(Cl)cc3)o2)cc1)C(=O)O | 5% | -6% | 1% | -6% | 24µM* | -2%
CC(=O)Nc1ccc(C(=O)Nc2cc(C)on2)cc1 | nt | 11% | 10% | nt | -4% | 5%
CN(C)c1ccc(N=Cc2nc(-c3ccccc3)oc2OC(=O)c2cccc(Cl)c2)cc1 | -5% | ? | 4.5µM* | 11µM* | ? | ?
COc1ccc(CCC(=O)NCc2nc3cccnc3n2Cc2ccc(OC)cc2)cc1 | nt | nt | nt | nt | -2% | nt
O=C(CCS(=O)(=O)c1ccccc1)NC12CC3CC(CC(C3)C1)C2 | 0% | 9.2µM* | 3.5µM* | ? | 12µM* | 3.2µM*
CCN(CC)C(=O)Cn1c(=O)cc(C)c2c(C)nn(-c3cccc(Cl)c3C)c21 | nt | nt | nt | nt | -11% | nt
Cc1cccc(C)c1NC(=O)c1cnn(-c2ccccc2)c1C | nt | -5% | -3% | nt | -16% | 0%
O=C(OCC(=O)N1CCc2ccccc21)c1ccccc1 | -5% | ? | 6% | 2% | 9.5µM* | -1%
COc1ccc2cc1Oc1ccc(cc1)C[C@@H]1c3c(cc(OC)c4c3Oc3cc5c(cc3O4)CCN[C@H]5C2)CCN1C | -1%[7.66 µM] | nt | nt | -6%[9.22 µM] | nt | nt
COc1cc(/C=N/N=C2/C(=O)Nc3ccccc32)ccc1O | -14% | ? | -1% | -10%[1.84 µM] | 6.7µM* | 21%
O=C(CS(=O)(=O)c1ccccc1)Nc1ccccn1 | 4% | 2% | -5% | 5% | 1% | -3%
Cc1ccc(-c2nc(Nc3ccccc3)n[nH]2)cc1 | 1% | 0.65µM* | 0.71µM* | 3.5µM* | 1.7µM* | 0.89µM*
O=C(COc1ccccc1Cl)Nc1cccc(S(=O)(=O)N2CCCC2)c1 | nt | -1% | -2% | nt | 19µM* | -7%
O=C(OCc1nnc(-c2ccccc2)o1)c1cc([N+](=O)[O-])ccc1Cl | 0% | -2% | 1% | 7% | -6% | -2%
COc1ccc([C@]23Cc4cc(C#N)ccc4C(O2)C2=C(CC4(CCCCC4)OC2=O)O3)cc1 | nt | nt | -7%[1.84 µM] | nt | -2%[11.5 µM] | -7%[1.84 µM]
Cc1occc1C(=O)NNC(=S)Nc1ccccc1 | -1% | ? | 2.5µM* | ? | ? | ?
O=C(N/N=C\c1ccc(Cl)s1)c1cccs1 | 14% | -2% | ? | 2% | 17µM* | 25%
CC1=NN(c2ccccc2C(=O)O)C(=O)C1N=Nc1ccccc1 (configuration not stated) | nt | -11% | 21% | nt | 15µM* | 20%
Cc1csc(NS(=O)(=O)c2ccc(Cl)cc2)n1 | nt | -5% | 9% | nt | 1% | -4%

Assay outcomes deposited in PubChem by National Center for Advancing Translational Sciences (NCATS).
